# Test results from PubChem BioAssay AID1053126 (Broad Institute, 2014).
# Entries with a potency or affinity are not part of this list. A number with no mark means an inactive call.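 Rule for the calls: active = cell killing with a fitted half-effect concentration at or below twice the top valid dose; inconclusive = flat curve with 30 to 70 percent drop, or poor fit; inactive = the rest.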
# Experiment: HEK293T cell cytotoxicity, dose response, cytotoxicity control, ATP luminescence, cherry-pick, set 6 (AID 1053126);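 note: 0% = neutral control wells and -100% = mitoxantrone 10 µM positive control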
# Details: HEK293T viability, CellTiter-Glo ATP luminescence, 72 h; series mostly up to 26 µM; activity change, negative = cytotoxicity: at the top concentration
row,SMILES,"activity change, negative = cytotoxicity"
1,CN1CCc2c(sc(NC(=O)Cc3ccccc3)c2C#N)C1,-7.9%
2,CCCCn1nc(NC(=O)c2cccs2)c2cc3cc(OC)ccc3nc21,-8% [at 12 µM]
3,CSCCC1(C(=O)O)NC(c2ccccc2O)C2C(=O)N(C(C)C)C(=O)C21 (stereo not given),-7.06%
4,Cc1cc(-n2c(=O)c(C#N)cc3c(=O)n4ccccc4nc32)no1,-11.8%
5,CCOC(=O)C1=CN(CC2CCCO2)C=C(C(=O)OCC)C1c1ccccc1C(F)(F)F (stereo not given),-8.62%
6,O=C(/C=C/c1ccccc1)C1=C(O)C(=O)N(CCO)C1c1ccc2c(c1)OCO2 (stereo not given),-12.3%
7,COc1ccc(C2C3=C(CCCC3=O)N(CC(=O)O)C3=C2C(=O)CCC3)cc1Cl,-6.96%
8,N#C/C(=C\c1ccco1)C(=O)Nc1cccc2ncccc12,6.1%
9,C=CCc1c(O)c(CC)cc2c(C)cc(=O)oc12,-17.5%
10,CCOC(=O)C1CCCN(CCCc2ccccc2)C1 (stereo not given),-3.56%
11,COc1ccccc1/C=N/Nc1nc(C)cc(=O)[nH]1,-8.08%
12,Clc1ccccc1C1=CC(c2ccco2)n2ncnc2N1 (stereo not given),-3.56%
13,O=c1[nH]c2ccccc2nc1/C=C/c1ccccc1,-14.3%
14,Cc1ccc(S(=O)(=O)Nc2ccc(Nc3ccccc3)cc2)cc1,-16.6%
15,Cc1ccc(S(=O)(=O)c2cc3c(=O)n4ccccc4nc3n(C)c2=N)cc1,-8.9%
16,Nc1nc(-c2cc(O)ccc2[N+](=O)[O-])cc(-c2ccccc2)c1[N+](=O)[O-],1.04%
17,NC(=O)c1cc([N+](=O)[O-])ccc1NCc1cccnc1,20.8%
18,Fc1ccc(-c2nc3ccccn3c2NCc2ccc3c(c2)OCO3)cc1,-10.2%
19,CCc1nc(SCC(=O)c2ccccc2)c2ccccc2n1,-14.7%
20,N#C/C(=C\c1ccc(N2CCOCC2)o1)C(=O)NCCc1ccccc1,-16.7%
